Reference: PubChem BioAssay (EPA / NIEHS)
Results filed as inconclusive are left out. Calls of active or inactive are those of the source. The calls were made as follows, unless noted: active = hit-call score of the fitted dose curve at least 0.9, where 1 is the maximum; inactive = score below 0.9.

Experiments:
[1] = read-out: Human Leukocyte Antigen - DR isotype (HLADR), HLA-DRA (gene 3122); assay: BSK_3C_HLADR: BioMAP Diversity Plus: 3C Assay for Human Leukocyte Antigen - DR isotype (HLADR) Biomarker Activity (AID 2283019); details: primary human endothelial cells (HUVEC); actives raise or lower the signal
Method in brief: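 Endothelial cells from human umbilical vein are treated with test chemical; after 24 h, HLA-DR levels are measured by ELISA. Data are fitted in both directions using DMSO as the baseline.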

[2] = read-out: Interleukin-8 (IL8), CXCL8 (gene 3576); assay: BSK_3C_IL8: BioMAP Diversity Plus: 3C Assay for Interleukin-8 (IL8) Biomarker Activity (AID 2283020); details: primary human endothelial cells (HUVEC); actives raise or lower the signal
Method in brief: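 IL-8 was measured by ELISA in HUVEC cultures 24 h after chemical dosing, with gain or loss of signal fitted relative to DMSO. Parallel SRB total-protein staining tracked overt cytotoxicity.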

[3] = read-out: Monokine induced gamma interferon (MIG), CXCL9 (gene 4283); assay: BSK_3C_MIG: BioMAP Diversity Plus: 3C Assay for Monokine induced gamma interferon (MIG) Biomarker Activity (AID 2283021); details: primary human endothelial cells (HUVEC); actives raise or lower the signal
Method in brief: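 ELISA measurement of MIG in human umbilical vein endothelial cells 24 h after treatment. Cytotoxicity tracked by SRB staining in parallel cultures; gain or loss of signal fitted relative to DMSO.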

[4] = molecular target: human Vitamin D Receptor (VDR), VDR (gene 7421) (UniProt P11473); assay: ATG_VDR_TRANS: Attagene TRANS-FACTORIAL HepG2 Assay for human Vitamin D Receptor (VDR) (AID 2283022; active = hit-call score of the fitted dose curve at least 0.9, where 1 is the maximum)
Sequence of human Vitamin D Receptor (VDR), VDR (gene 7421) (P11473 whole entry, looked up, the tested form may be a part): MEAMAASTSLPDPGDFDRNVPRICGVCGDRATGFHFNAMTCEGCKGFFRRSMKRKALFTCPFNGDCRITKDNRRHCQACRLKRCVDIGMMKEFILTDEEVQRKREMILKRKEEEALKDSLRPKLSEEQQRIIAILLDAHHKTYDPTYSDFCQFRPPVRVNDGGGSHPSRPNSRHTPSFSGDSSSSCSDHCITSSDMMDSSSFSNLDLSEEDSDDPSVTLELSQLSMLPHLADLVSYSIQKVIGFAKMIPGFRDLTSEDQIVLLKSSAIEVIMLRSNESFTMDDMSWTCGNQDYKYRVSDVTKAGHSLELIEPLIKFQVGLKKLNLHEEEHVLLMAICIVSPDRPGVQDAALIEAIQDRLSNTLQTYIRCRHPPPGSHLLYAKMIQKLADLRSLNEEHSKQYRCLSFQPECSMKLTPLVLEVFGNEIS
Method in brief: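 Fluorescence of labelled reporter cDNA fragments, resolved by capillary electrophoresis, gives mRNA induction after 24 h treatment of HepG2 cells carrying transfected Gal4-fusion reporter units. Activity is fitted in the positive direction with DMSO as baseline.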

[5] = BSK_3C_SRB: Viability Assessment in the BioMAP Diversity Plus: 3C Assay (AID 2283023); details: primary human endothelial cells (HUVEC);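 also: fitted both ways against DMSO so a hit may be signal rise or drop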
Method in brief: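 Cells were dosed with chemical, cultured 24 h, fixed with 10% TCA, stained with 0.1% SRB and read at 560 nm. Human umbilical vein endothelium was used; DMSO served as negative control and baseline.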

[6] = BSK_3C_Vis: BioMAP Diversity Plus: 3C Assay for Morphology Visualization (AID 2283025); details: primary human endothelial cells (HUVEC);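 also: fitted both ways so gain or loss versus DMSO counts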;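 as to AC50: light microscopy image of cell morphology used as background control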
Method in brief: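 Light-microscopy visualization of HUVEC cultures at 24 h post-treatment, with DMSO as baseline for bidirectional fitting.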

[7] = BSK_4H_SRB: Viability Assessment in the BioMAP Diversity Plus: 4H Assay (AID 2283027); details: primary human endothelial cells (HUVEC);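 also: cells exposed to compound for 24 h before staining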
Method in brief: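 Cytotoxicity read-out in primary human endothelial cells: after 24 h compound exposure, cells were TCA-fixed (10%), stained with 0.1% SRB and absorbance taken at 560 nm. Values fitted in both directions relative to DMSO.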

[8] = BSK_BE3C_SRB: Viability Assessment in the BioMAP Diversity Plus: BE3C Assay (AID 2283028); details: primary human bronchial epithelial cells
Method in brief: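 Overt cytotoxicity was assessed as total protein in confluent human primary bronchial epithelial cultures 24 h after chemical addition, using 0.1% sulforhodamine B staining read at 560 nm.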

[9] = read-out: Urokinase-type plasminogen activator receptor (uPAR), PLAUR (gene 5329); assay: BSK_4H_uPAR: BioMAP Diversity Plus: 4H Assay for Urokinase-type plasminogen activator receptor (uPAR) Biomarker Activity (AID 2283030); details: primary human endothelial cells (HUVEC); actives raise or lower the signal
Method in brief: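 Chemicals are dosed onto human vascular endothelial primary cells (umbilical vein). After 24 h, uPAR is read by ELISA. Gain or loss of signal is fitted relative to DMSO.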

[10] = read-out: Vascular endothelial growth factor receptor 2 (Homo sapiens) (UniProt P35968); assay: BSK_4H_VEGFRII: BioMAP Diversity Plus: 4H Assay for Vascular endothelial growth factor receptor 2 (VEGFR2) Biomarker Activity (AID 2283031); details: primary human endothelial cells (HUVEC); actives raise or lower the signal
Method in brief: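 VEGFRII levels on human vascular endothelial primary cells were determined by ELISA at 24 hours post-dosing, with gain- or loss-of-signal fitted against DMSO controls.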

[11] = read-out: Human Leukocyte Antigen - DR isotype (HLADR), HLA-DRA (gene 3122); assay: BSK_BE3C_HLADR: BioMAP Diversity Plus: BE3C Assay for Human Leukocyte Antigen - DR isotype (HLADR) Biomarker Activity (AID 2283032); details: primary human bronchial epithelial cells; actives raise or lower the signal
Method in brief: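 Cell-surface HLA-DR ELISA readout at 24 h after dosing in the BE3C primary human lung bronchial epithelial system; gain or loss of signal against DMSO, with parallel sulforhodamine B staining of total protein for overt cytotoxicity.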

[12] = read-out: Vascular cell adhesion molecule 1 (VCAM1), VCAM1 (gene 7412); assay: BSK_4H_VCAM1: BioMAP Diversity Plus: 4H Assay for Vascular cell adhesion molecule 1 (VCAM1) Biomarker Activity (AID 2283033); details: primary human endothelial cells (HUVEC); actives raise or lower the signal;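 also: cell-surface VCAM-1 protein measured by ELISA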
Method in brief: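 VCAM-1 ELISA read 24 h after chemical dosing of HUVEC in the BioMAP 4H system, with gain or loss of signal fitted relative to DMSO. Parallel SRB staining (560 nm) checked overt cytotoxicity.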

[13] = read-out: Interferon-gamma inducible Protein 10 (IP10), CXCL10 (gene 3627); assay: BSK_BE3C_IP10: BioMAP Diversity Plus: BE3C Assay for Interferon-gamma inducible Protein 10 (IP10) Biomarker Activity (AID 2283034); details: primary human bronchial epithelial cells; actives raise or lower the signal
Method in brief: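 IP-10 quantified by ELISA in human primary bronchial epithelial cell cultures at 24 hours post-dosing. Gain or loss of signal fitted relative to DMSO; parallel SRB staining assessed overt cytotoxicity.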

[14] = read-out: Monokine induced gamma interferon (MIG), CXCL9 (gene 4283); assay: BSK_BE3C_MIG: BioMAP Diversity Plus: BE3C Assay for Monokine induced gamma interferon (MIG) Biomarker Activity (AID 2283035); details: primary human bronchial epithelial cells; actives raise or lower the signal;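 also: MIG protein measured by ELISA in BE3C cultures after 24 h of dosing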
Method in brief: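 ELISA quantified MIG after 24 h exposure of primary bronchial epithelial cultures, analysed in both directions relative to DMSO. Cytotoxicity tracked in parallel cultures by sulforhodamine B staining.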

[15] = read-out: Transforming growth factor beta 1 (TGFb1), TGFB1 (gene 7040); assay: BSK_BE3C_TGFb1: BioMAP Diversity Plus: BE3C Assay for Transforming growth factor beta 1 (TGFb1) Biomarker Activity (AID 2283036;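 also: TGF-b1 protein level measured by ELISA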); details: primary human bronchial epithelial cells; actives raise or lower the signal
Method in brief: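 ELISA readout of TGF-b1 from human lung bronchial epithelial primary cells, taken 24 h post-treatment. Gain or loss of signal fitted relative to DMSO baseline, with parallel SRB staining for overt cytotoxicity.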

[16] = read-out: Plasminogen activator inhibitor-1 (PAI1), SERPINE1 (gene 5054); assay: BSK_BE3C_PAI1: BioMAP Diversity Plus: BE3C Assay for Plasminogen activator inhibitor-1 (PAI1) Biomarker Activity (AID 2283037); details: primary human bronchial epithelial cells; actives raise or lower the signal
Method in brief: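 PAI-1 was measured by ELISA in human primary bronchial epithelial cultures 24 h after chemical dosing, with cytotoxicity checked by SRB total-protein staining in parallel cultures. Activity was fitted in both directions relative to DMSO.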

[17] = read-out: urokinase plasminogen activator (uPA), PLAU (gene 5328); assay: BSK_BE3C_uPA: BioMAP Diversity Plus: BE3C Assay for urokinase plasminogen activator (uPA) Biomarker Activity (AID 2283038); details: primary human bronchial epithelial cells; actives raise or lower the signal;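 also: uPA protein level quantified by ELISA in cell cultures; uPA read one day after compound addition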
Method in brief: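 Measured by ELISA: uPA from human primary bronchial epithelial cells 24 h after chemical treatment. Values derive from bidirectional curve fitting with DMSO serving as negative control. Total protein by SRB staining in parallel wells flagged overt cytotoxicity.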

[18] = read-out: Matrix Metallopeptidase 1 (MMP1), MMP1 (gene 4312); assay: BSK_BE3C_MMP1: BioMAP Diversity Plus: BE3C Assay for Matrix Metallopeptidase 1 (MMP1) Biomarker Activity (AID 2283024); details: primary human bronchial epithelial cells; actives raise or lower the signal
Method in brief: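 ELISA measurement of MMP-1 after 24 h compound exposure of primary human bronchial epithelial cells. Changes in either direction fitted relative to DMSO; parallel SRB staining checked overt cytotoxicity.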

[19] = read-out: Thrombomodulin, THBD (gene 7056); assay: BSK_3C_Thrombomodulin: BioMAP Diversity Plus: 3C Assay for Thrombomodulin Biomarker Activity (AID 2283029); details: primary human endothelial cells (HUVEC); actives raise or lower the signal
Method in brief: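 ELISA measurement of thrombomodulin on HUVEC surface 24 h after chemical dosing; activity fitted in both directions relative to DMSO vehicle.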

[20] = read-out: Pselectin, SELP (gene 6403); assay: BSK_4H_Pselectin: BioMAP Diversity Plus: 4H Assay for Pselectin Biomarker Activity (AID 2283026); details: primary human endothelial cells (HUVEC); actives raise or lower the signal
Method in brief: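 ELISA of surface P-selectin on HUVEC, 24 h after dosing, with parallel SRB staining (0.1% after 10% TCA fixation, 560 nm) for overt cytotoxicity. Activity fitted in both directions relative to DMSO.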

Measured: AC50

CCOc1ccc(C(C)(C)COCc2cccc(Oc3ccccc3)c2)cc1
inactive: [1] | [2] | [3] | [4] | [5] | [6] | [7] | [8] | [9] | [10] | [11] | [12] | [13] | [14] | [15] | [16] | [17]

O=C(O)C=CC(F)(C(F)(F)F)C(F)(F)F
inactive: [1] | [2] | [3] | [4] | [5] | [18] | [7] | [8] | [19] | [9] | [10] | [11] | [12] | [13] | [14] | [16] | [17]

CCCCOCCOP(=O)(OCCOCCCC)OCCOCCCC
active: [1] 12.8 µM | [6] 37.5 µM
inactive: [2] | [3] | [4] | [5] | [7] | [19] | [9] | [10] | [11] | [12] | [13] | [14] | [15] | [16] | [17]

N#Cc1cc([N+](=O)[O-])ccc1N
inactive: [1] | [2] | [3] | [4] | [18] | [6] | [20] | [7] | [9] | [10] | [11] | [12] | [13] | [14] | [15] | [16] | [17]

CC(Cl)CN(C)C (stereo not drawn)
active: [1] 7.97 µM
inactive: [2] | [3] | [4] | [18] | [6] | [20] | [7] | [9] | [10] | [11] | [12] | [13] | [14] | [15] | [16] | [17]

ClC(Cl)(Cl)c1ccccc1
inactive: [1] | [2] | [3] | [4] | [5] | [18] | [6] | [7] | [8] | [19] | [9] | [10] | [11] | [12] | [13] | [14] | [15] | [16] | [17]

CCCCC(CC)COC(=O)c1c(Br)c(Br)c(Br)c(Br)c1C(=O)OCC(CC)CCCC (stereo not drawn)
inactive: [1] | [2] | [3] | [4] | [5] | [18] | [6] | [20] | [7] | [19] | [9] | [10] | [11] | [12] | [13] | [14] | [15] | [16] | [17]
